The text below walks through data of paper PMC5540273 (PLoS ONE, 2017).
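Further: kd values determined as follow-up on hits from a single-replicate KINOMEscan panel screen.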

For the first assay, the system named is FLT3.
Take `Cc1ccc(NC(=O)Nc2cc(C(C)(C)C)nn2-c2ccccc2)cc1` [GSK1014915]: the Kd – broadly, a measure of binding affinity in units of concentration – was 26 nM.

`Cn1ccc2ncnc(Oc3ccc(NC(=O)Nc4ccccc4)cc3)c21` registered a dissociation constant (Kd) of 33 nM. The Kd values of the last two compounds are within 1.5-fold of each other.

The compound `O=C(Nc1n[nH]c2nc(-c3nccs3)c(Br)cc12)C1CC1` [SB-742251] gave a dissociation constant (Kd) of 190 nM.

The next assay relates to GAK.
In turn, `Fc1cc(Cl)ccc1Nc1ccnc2cc(I)ccc12` [GW551191] showed an equilibrium dissociation constant (Kd) of 340 nM.

`Cc1ccc(-c2cc(-c3c[nH]nc3-c3ccccn3)ccn2)cc1` [GW684088]: the equilibrium dissociation constant (Kd) amounted to 110 nM. Compared with the last compound, the Kd is about 3.1-fold lower.

In the case of `CSc1nn2c(=O)cc(N3CCOCC3)nc2n1Cc1cccc(C(F)(F)F)c1C` [GSK2363608], the Kd is above 10000 nM.

Another assay deals with GSK3A.
As for `Cc1nnc(-c2ccc3occ(-c4ccc(S(C)=O)cc4)c3c2)[nH]1` (stereo not drawn), the dissociation constant (Kd) worked out at 190 nM.

Take `O=C(Nc1n[nH]c2nc(-c3nccs3)c(Br)cc12)C1CCCC1` [SB-742609]: binding was characterised by a dissociation constant (Kd) of 61 nM.

In turn, `O=C(Nc1n[nH]c2nc(-c3nccs3)c(Br)cc12)C1CC1` [SB-742251] showed an equilibrium dissociation constant (Kd) of 290 nM.
